From PubChem BioAssay AID894 (National Center for Advancing Translational Sciences (NCATS), 2007) come the findings set out here.

About 6,500 (4.3%) of roughly 150,000 compounds were called active. About 12% were inconclusive and are not listed. Only a selection was taken, and actives are over-represented in it overall. A number with no mark means an inactive call. Calls come from the whole dose curve; as a rule, active = well fitted inhibition curve with a large enough effect (not every such curve was filed as active); inconclusive = small, poorly fitted or top-dose-only effect, or another doubt; inactive = no such curve, though single readings can be large or run the other way.
% is set by controls: 0 for no effect and ±100 for the full control effect; potency is the fitted concentration of half-maximal effect.

Chain of 15-hydroxyprostaglandin dehydrogenase [NAD(+)] (Homo sapiens) (P15428 whole entry, looked up): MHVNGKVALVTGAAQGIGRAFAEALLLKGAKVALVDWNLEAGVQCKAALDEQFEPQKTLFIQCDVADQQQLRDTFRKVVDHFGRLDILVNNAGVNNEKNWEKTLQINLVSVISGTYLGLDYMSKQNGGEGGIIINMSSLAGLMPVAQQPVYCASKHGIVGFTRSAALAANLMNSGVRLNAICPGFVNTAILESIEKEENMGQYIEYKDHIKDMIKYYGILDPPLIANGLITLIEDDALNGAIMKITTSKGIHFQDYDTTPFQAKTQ

The test has as its target 15-hydroxyprostaglandin dehydrogenase [NAD(+)] (Homo sapiens) (UniProt P15428). In words: qHTS Assay for Inhibitors of HPGD (15-Hydroxyprostaglandin Dehydrogenase). To be noted: purified HPGD, NADH fluorescence kinetic, PGE2 substrate; activity change, negative = inhibition: hits give low values. The essentials: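 20 nM HPGD preincubated 15 min at room temperature with compound in 50 mM Tris-HCl pH 8, 0.01% Tween 20. Started with 1 mM NAD+ and 30 uM prostaglandin E2; NADH fluorescence (360/450 nm) read 5 times over 30-s intervals, last minus first.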
As for `CC(C)(C)c1ccc(Oc2ccc(N)cc2)cc1`, the Potency was 28.2 µM (active).
With `CCOC(=O)C1CCCN(C(=O)c2cncc(Br)c2)C1` (stereo not given), the activity change, negative = inhibition is -7.12%.
For `COc1ccc(CNC(=O)CN(Cc2ccc(Cl)cc2)S(C)(=O)=O)cc1`, the activity change, negative = inhibition was -5.79%.
Same read-out and setting: to `Cc1cc([N+](=O)[O-])ccc1NC1CCCC1` belongs -16.1%.
On to `Cn1c(-c2ccc(F)cc2)cnc1SCC(=O)NCc1ccco1`, for which the Potency was 31.6 µM (active).
Regarding `CCNC(=S)N(CCc1c(C)[nH]c2ccc(C)cc12)Cc1ccco1`, the activity change, negative = inhibition was -13.1%.
For `CC(C)Nc1nnc(SCC(=O)c2c[nH]c3ccccc23)s1`, the activity change, negative = inhibition is -16.2%.
Take `Cc1ccc(NC(=O)O[C@@H]2C(=O)c3cc(Br)ccc3O[C@H]2c2ccc3c(c2)OCO3)cc1Br`: the activity change, negative = inhibition is -8.38%.
Same read-out and setting: to `O=C(Nc1nc2cc3c(cc2s1)OCCO3)c1cccc(S(=O)(=O)N2CCOCC2)c1` belongs -10.8%; to `O=C1N(c2ccc(Cl)cc2)C(c2ccc(Cl)cc2)N2CCCN12` (stereo not given), 4.12%; to `COC(=O)c1c(NC(=O)CN2C(=O)NC(CCc3ccccc3)C2=O)sc2c1CCCCC2` (stereo not given), -23.3%.
Turning to `Cc1cccc(N2Cc3ccccc3C2=NC(=O)c2ccc(Cl)nc2)c1`, the activity change, negative = inhibition was -15.5%.
The same measure, in the same setting: to `C/C(=C\C(=O)c1ccc(Br)cc1)N1CCCCC1` belongs -21.6%; to `COc1cc2c(cc1OC)C(Nc1ccc(S(N)(=O)=O)cc1)=NC(C)(C)C2`, -7.98%; to `Cc1scc(C(=O)NNC(=S)NCC(C)C)c1C`, -5.27%.
Take `Cn1c(=O)c2c(nc(Br)n2CCSc2nc3ccccc3o2)n(C)c1=O`: the Potency was 31.6 µM (active).
For `Cc1nnnn1/C(=C\c1ccccc1)C(=O)OCC(=O)N1CC2(C)CC1CC(C)(C)C2` (stereo not given), the activity change, negative = inhibition is -7.09%.
On the same count and under the same terms, to `CC(C)(C)C(=O)N1CCC[C@@]1(CO)C(=O)O` belongs -2.24%; to `COc1ccc(C/C(C)=N/NC(=O)c2ccncc2)cc1`, -13.4%.
On the same count and under the same terms, to `COc1ccccc1-n1c(C)nc2cc(C(=O)NCc3ccc4c(c3)OCO4)ccc21` belongs -21.3%; to `CC1=C[C@H]2Cc3cc(C)cc(C)c3S(=O)(=O)[C@@H]2C=C1`, -8.5%; to `COc1ccc(C2CC(=O)n3c(nc4ccccc43)S2)cc1OC` (stereo not given), -12.6%.
Still for that read-out and setting: to `CCOC(=O)C1=C(C)OC(N)=C(C#N)C1c1cncc(-c2ccc(F)cc2)c1` (stereo not given) belongs -9.79%.
For `N#Cc1ccc(N2Cc3ccccc3/C2=N/C(=O)Nc2ccc(Cl)cc2)cc1`, the activity change, negative = inhibition is -24.3%.
Still for that read-out and setting: the value for `CCOc1ncccc1C(=O)N(CC)CC(=O)Nc1ccc(NC(C)=O)cc1` was -1.26%.
`COCc1c(C(=O)N/N=C/C2CC=CCC2)nnn1-c1nonc1N` (stereo not given): the activity change, negative = inhibition was -10.3%.
The same measure, in the same setting: the value for `Cc1c(Cl)cccc1NC(=S)NCc1ccc2c(c1)OCO2` was -5.45%; that for `Cc1cc(C(=O)Nc2c(C)nn(Cc3ccccc3)c2C)on1` was -12.9%; that for `CCCCOc1ccc(C(=O)N/C(=C/C=C/c2ccccc2)C(=O)N2CCOCC2)cc1` was -16%.
On to `O=c1[nH]c(-c2cccs2)nc2ccccc12`, for which the Potency was 15.8 µM (active).
On to `Cc1cccc(N2C(=O)C3C(c4ccccc4)OC4(C(=O)c5ccccc5C4=O)C3C2=O)c1` (stereo not given), for which the activity change, negative = inhibition is -4.94%.
On the same count and under the same terms, to `C=CCOc1ccc(/C=N/n2cncn2)cc1OC` belongs -24.2%; to `Cc1nn(-c2ccccc2)c2sc(C(=O)N(Cc3ccco3)C(C)C(=O)NC(C)(C)C)cc12` (stereo not given), -12.4%.
Still for that read-out and setting: to `COc1cc(C(=O)NC(=S)NCc2ccco2)cc(OC)c1OC` belongs -21.9%.
Turning to `CC(C)CNC(=O)COC(=O)/C=C/c1ccccc1[N+](=O)[O-]`, the Potency was 28.2 µM (active).
Turning to `N#C/C(=C\c1ccccc1)c1n[nH]c(Cn2cncn2)n1`, the Potency was 28.2 µM (active).
On to `Cc1ccsc1C(=O)N/N=C/c1ccc([N+](=O)[O-])cc1`, for which the activity change, negative = inhibition was -12.4%.
With `Cc1c(C(=O)NCC2CCCO2)sc2nc(-c3ccccc3)cn12` (stereo not given), the Potency is 28.2 µM (active).
In the case of `O=C(NCCN1CCOCC1)c1ccc2c(c1)ncn2C1CCCC1`, the activity change, negative = inhibition is -2.32%.
Still for that read-out and setting: the value for `O=C(C(=O)N1CCc2ccccc2C1)N1CCc2ccccc2C1` was -4.51%; that for `CC1=C(C(N)=O)C(c2ccc3c(c2)OCO3)n2nc(-c3cccc(C)c3)nc2N1` (stereo not given) was -3.51%; that for `C/C(=N/NC(=O)CSc1ccccn1)c1ccc([N+](=O)[O-])cc1` was -12.7%.
Same read-out and setting: the value for `CCn1cc(CNC(=O)c2cc([N+](=O)[O-])c(C)c([N+](=O)[O-])c2)cn1` was -7.17%.
On the same count and under the same terms, the value for `O=C(O)c1ccc2c(c1)C(=O)N(NC(=O)c1ccc(O)cc1)C2=O` was -11%.
Regarding `CCC(CC)NC(=O)/C=C/c1cccc([N+](=O)[O-])c1`, the activity change, negative = inhibition is -13.1%.
As to `Fc1ccc2nc(N3CCCCC3)sc2c1`, the activity change, negative = inhibition was -12.2%.
Consider `Cc1cc(C=O)c(C)n1-c1ccc(NC2CCCCC2)c([N+](=O)[O-])c1`, for which the Potency is 7.94 µM (active).
With `CCN(CC)S(=O)(=O)c1cccc(-c2n[nH]c(=S)n2/N=C/c2ccc(C(=O)OC)cc2)c1`, the Potency is 6.31 µM (active).
For `Cc1ccc(SCCC(=O)NC(C(C)C)C(C)C)cc1`, the Potency was 7.94 µM (active).
In the case of `CCC1CCCCN1C(=S)Nc1ccc(C(C)=O)cc1` (stereo not given), the activity change, negative = inhibition was -21.2%.
